Rows were chosen to be rich in hits. Some 13% of all compounds tested hit in one or more screens of this group.
GBA activity: Glucocerebrosidase; Lysosomal acid glucosylceramidase (Homo sapiens), P04062; purified enzyme, resorufin glucoside fluorescence (screen aimed at inhibitors), 20 min; Potency, µM; 48,000 tested, 1.1% active; in the data active means potency below about 15 µM; inconclusive means mostly about 16 µM to 33 µM;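 further: potency means the concentration at half of the fitted maximal effect; the screen sought inhibitors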
Target sequence (P04062 whole entry, looked up): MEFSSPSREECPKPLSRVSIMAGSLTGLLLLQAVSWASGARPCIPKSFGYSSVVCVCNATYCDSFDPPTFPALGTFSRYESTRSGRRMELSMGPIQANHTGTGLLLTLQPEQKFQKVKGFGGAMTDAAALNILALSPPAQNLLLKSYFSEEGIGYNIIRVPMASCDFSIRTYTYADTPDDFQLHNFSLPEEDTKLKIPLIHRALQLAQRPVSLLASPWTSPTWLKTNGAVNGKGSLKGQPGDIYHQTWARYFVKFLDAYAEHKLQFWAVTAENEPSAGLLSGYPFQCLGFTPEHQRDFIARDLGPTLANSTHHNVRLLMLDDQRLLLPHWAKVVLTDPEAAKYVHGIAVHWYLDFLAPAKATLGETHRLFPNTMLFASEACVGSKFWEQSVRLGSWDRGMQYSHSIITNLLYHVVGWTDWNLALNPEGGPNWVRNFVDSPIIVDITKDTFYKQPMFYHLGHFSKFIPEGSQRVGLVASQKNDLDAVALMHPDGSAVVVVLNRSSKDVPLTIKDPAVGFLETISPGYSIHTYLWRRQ
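Compounds titrated against 0.2 nM normal enzyme, 30 uM resorufin beta-D-glucopyranoside substrate, citrate/phosphate buffer with taurocholate and tween-20, pH 5.9. Reaction ran 20 min at room temperature; fluorescence (Ex 548/Em 600) gave AC50.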
HSD17B inh: qHTS Assay for Inhibitors of HSD17B4, hydroxysteroid (17-beta) dehydrogenase 4; 3-hydroxyacyl-CoA dehydrogenase type-2 (Homo sapiens), Q99714; recombinant HSD17B10, NADH fluorescence kinetic; Potency, µM (titrated, usually from 57.1 µM), inactives show at the highest dose activity change, negative = inhibition, most hits filed as inhibitors; 75,000 tested, 7.6% active;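 further: the protocol describes HADH2 (HSD17B10) and not the HSD17B4 of the title; potency means the concentration at half of the fitted maximal effect; on the % scale 0 is the no-effect control and ±100 the full control effect; nearly all actives have a fitted effect of over 70% in size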
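His-tagged E. coli-expressed HADH2 at 20 nM in 100 mM Tris-HCl pH 9.0 with 0.01 % Tween-20, preincubated 15 min with compound at room temperature. Reaction with 1 mM NAD+ and 90 uM beta-hydroxybutyryl coenzyme A; NADH fluorescence (360/450 nm) read kinetically over 4 min, last minus first point.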
AID923: qHTS Assay for Allosteric/Competitive Inhibitors of Caspase-1: Spectroscopic Profiling in AFC Spectral Region. compound fluorescence, AFC spectral region (405/520 nm). Potency, µM (titrated, usually from 57.5 µM), for inactives: at the highest dose fluorescence increase, hits mostly activators. 75,000 tested, 1.1% active. AID 923, 2007; further: potency means the concentration at half of the fitted maximal effect; 0% is about no effect
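Baseline compound fluorescence (AFC region, 405 nm ex/520 nm em) taken from the intercept of kinetic reads with 50 nM caspase-1 and 5 uM Ac-WEHD-AFC; normalized to an on-plate AFC standard curve; compounds titrated up to 57 uM.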
HADH2 inh: qHTS Assay for Inhibitors of HADH2 (Hydroxyacyl-Coenzyme A Dehydrogenase, Type II) | 3-hydroxyacyl-CoA dehydrogenase type-2 (Homo sapiens), Q99714 | recombinant HADH2, NADH fluorescence, beta-hydroxybutyryl-CoA | Potency, µM (doses to about 57.1 µM), for the others: at the top dose activity change, negative = inhibition, usual class: inhibitors | 73,000 tested, 3.4% active | AID 886, 2007; further: potency means the concentration at half of the fitted maximal effect; on the % scale 0 is the no-effect control and ±100 the full control effect; nearly all actives have a fitted effect of over 60% in size
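20 nM HADH2 + cpd, 15 min RT; add 1 mM NAD+/90 uM beta-hydroxybutyryl-CoA; kinetic fluorescence 360/450 nm, 4 min. Tris-HCl pH 9.0, 0.01% Tween-20.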
4-MU autofl: qHTS Assay for Spectroscopic Profiling in 4-MU Spectral Region | compound autofluorescence, 340/450 nm, 4-MU equivalents; hits give high values | max dye-equivalent concentration, M | 59,000 tested, 11% active; in the data active means max dye-equivalent concentration above about 10 nM; inconclusive means mostly about 1.1 nM to 9.6 nM
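Intrinsic fluorescence at 340/450 nm (ex/em) was read after 15 min at room temperature in pH 8.0, 100 mM Tris. Each compound concentration expressed as 4-MU-equivalent concentration from a six-point 4-MU standard series on each plate.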
A350 fluor: qHTS Assay for Spectroscopic Profiling in A350 Spectral Region; Compound autofluorescence, 340/450 nm, Alexa 350 dye-equivalents; hits give high values; 59,000 tested, 11% active; max dye-equivalent concentration, M; in the data active means max dye-equivalent concentration above about 10 nM; inconclusive means mostly about 1.1 nM to 9.6 nM
The depositor's hits bear a star; i = inactive; ? = inconclusive; . = not tested or not shown; [ ] = dose if it differs, or a comment. Unless noted, the call rests on the fitted dose curve; in most records, active means well fitted curve in the direction sought with a large enough effect; inconclusive means small, poorly fitted or top-dose-only effect, or another doubt; inactive means no such curve, though single readings can be large; an effect the other way counts as inactive or inconclusive.

SMILES	GBA activity	HSD17B inh	AID923	HADH2 inh	4-MU autofl	A350 fluor
COP(N)(=O)SC (configuration not stated)	.	0.4%	-0.7%	.	.	.
[CH3][Hg][Cl]	.	0.631µM*	-6.1%	?	.	.
Cn1ccnc1	.	7.8%	-1.0%	?	1.12e-07M*	1.3e-07M*
C[C@H](N)Cc1cnc[nH]1	.	1.8%	-0.8%	5.9%	i	i
O=C1NC(=O)C2(Cc3ccccc3N3CCCC32)C(=O)N1c1ccccc1 (configuration not stated)	>76.9	?	19.1%	1.2%	1.93e-08M*	2.12e-08M*
CCC(=O)N1CCN(c2cc3c(cc2F)c(=O)c(C(=O)O)cn3CC)CC1	>76.9	25.1µM*	-0.6%	25.1µM*	7.46e-08M*	7.04e-08M*
Cc1nnc2ccc(-c3cccc(C(F)(F)F)c3)nn12	.	20µM*	-2.5%	10.9%	.	.
C=CC=O	.	-5.2%	-0.5%	5.9%	.	.
COc1ccccc1CN1CCCC2(CCN(C(=O)Oc3ccccc3)CC2)C1	.	-6.7%	0.4%	1.8%	i	i
Nc1ccc(S(=O)(=O)c2ccc(NCN3C(=O)NC(=O)C(=O)C3=O)cc2)cc1	.	-28.6%[11.4 µM]	-2.5%[11.5 µM]	4.0%[11.4 µM]	i	i
CC[C@@H]1CN2CC[C@@H]1C[C@H]2[C@@H](O)c1ccnc2ccc(OC)cc12	.	.	.	-6.1%	i	i
CN1C(=O)N(C)C(=O)C2(Cc3cc(N)ccc3N3CCN(c4ccccc4F)CC32)C1=O (configuration not stated)	>76.9	8.2%	-0.8%	-3.3%	i	i
CC(=O)O/C(=C1/C[C@H]2[C@@H]3CC=C4C[C@@H](OC(C)=O)CC[C@]4(C)[C@@H]3CC[C@]2(C)C1=O)C(F)(F)F	.	10.5%[11.4 µM]	-0.1%[11.5 µM]	24.4%[11.4 µM]	i	i
COc1ccc2c(c1O)-c1c(OC)c(OC)cc3c1[C@@H](C2)N(C)CC3	.	-18.4%	1.9%	-18.4%	i	i
CCCn1c(=O)c2[nH]c(C3CCCC3)nc2n(CCCOC(=O)c2ccc(S(=O)(=O)F)cc2)c1=O	.	-3.5%	-3.0%	20µM*	i	i
CN(C)[C@@H]1C(=O)C(C(N)=O)=C(O)[C@]2(O)C(=O)C3=C(O)c4c(O)ccc(Cl)c4[C@](C)(O)[C@H]3C[C@@H]12	.	250.1%[25.6 µM]	1.6%[25.7 µM]	-5.1%[25.6 µM]	3.59e-08M*	3.5e-08M*
COc1cc2c(cc1OC)[C@]13CC[N@+]4(C)CC5=CCO[C@H]6CC(=O)N2[C@@H]1[C@@H]6[C@@H]5C[C@]34O	.	5.9%[11.4 µM]	0.1%[11.5 µM]	2.7%[11.4 µM]	i	i
C(CCOCC1CO1)COCC1CO1 (configuration not stated)	.	1.7%	0.0%	3.0%	.	.
c1ccc2c(c1)c1cccc3ccc4cccc2c4c31	.	25.1µM*	5.9%	31.6µM*	.	.
COc1ccc2c(c1O)-c1c(OC)c(OC)cc3c1[C@H](C2)N(C)CC3	.	?	-1.5%	2.1%	i	i
CN(C)C1C(=O)C(C(N)=O)=C(O)[C@@]2(O)C(=O)C3=C(O)c4c(O)ccc(Cl)c4[C@](C)(O)C3CC12 (some centres not stated)	.	i	5.9%	.	.	.
O=NN(CCO)CCO	.	1.0%	-0.8%	-4.5%	.	.
CCCN1CCc2cccc3c2[C@@H]1Cc1ccc(O)c(O)c1-3	.	20µM*	-4.2%	0.501µM*	1.93e-08M*	1.68e-08M*
c1cc2ccc3cccc4ccc(c1)c2c34	.	31.6µM*	0.5%	31.6µM*	.	.
COC(=O)[C@H]1[C@H](c2ccccc2)C(=O)[C@@]2(O)c3ccccc3O[C@@]12c1ccccc1	.	5.6%[11.4 µM]	0.1%[11.5 µM]	0.4%[11.4 µM]	.	.
COc1ccc2c(c1O)-c1cccc3c1[C@H](C2)N(C)CC3	.	25.1µM*	-1.2%	20µM*	1.19e-08M*	1.14e-08M*
c1ccc2c(c1)ccc1cc3c(ccc4ccccc43)cc12	.	?	9.1%	0.3%	.	.

Assay outcomes (PubChem BioAssay)
